Experimental data reported in PubChem BioAssay (EPA / NIEHS).
“And” between values parts separate entries of the source, which are not always exact repeats. Equal values may be shown once. Records with an inconclusive call do not appear. Some structures have more than one record in an assay (separate samples or runs), and their calls can disagree. The source made the active and inactive calls. Rule for the calls, unless noted: active = hit-call score of the fitted dose curve at least 0.9, where 1 is the maximum; inconclusive = response in the unintended direction; inactive = score below 0.9.

Assays:
[1] = read-out: Transforming Growth Factor (TGFA), TGFA (gene 7039); experiment: LTEA_HepaRG_TGFA: Life Technologies and Expression Analysis (LTEA) Assay for Transforming Growth Factor (TGFA) using HepaRG (AID 2283532; active = hit-call score of the fitted dose curve at least 0.9, where 1 is the maximum; inactive = score below 0.9); conditions: mRNA level, 48 h; actives raise or lower the signal
Summary of the method: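 TGFA transcript quantified by qRT-PCR (Fluidigm arrays) against three housekeeping genes, after 48 hours chemical treatment of HepaRG cells. Top concentration 100 uM with half-log dilutions, 8 points, duplicates, 0.5% DMSO.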

[2] = read-out: Transforming Growth Factor (TGFB1), TGFB1 (gene 7040); experiment: LTEA_HepaRG_TGFB1: Life Technologies and Expression Analysis (LTEA) Assay for Transforming Growth Factor (TGFB1) Transporter using HepaRG (AID 2283533; active = hit-call score of the fitted dose curve at least 0.9, where 1 is the maximum; inactive = score below 0.9); conditions: mRNA level, 48 h; actives raise or lower the signal
Summary of the method: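 HepaRG, 48 h post-plating, switched to serum-free induction medium; chemicals 100 uM top, half-log, 8 pts, 0.5% DMSO, dup; 48 h exposure; RNA → Fluidigm TaqMan qRT-PCR; norm ACTB/GAPDH/POLR2A; bidirectional fit vs DMSO.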

TIMP1, TIMP1 (gene 7076) = experiment: LTEA_HepaRG_TIMP1: Life Technologies and Expression Analysis (LTEA) Assay for TIMP1 using HepaRG (AID 2283534; active = hit-call score of the fitted dose curve at least 0.9, where 1 is the maximum; inactive = score below 0.9;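 note: TaqMan qRT-PCR signal normalized to ACTB GAPDH and POLR2A housekeeping genes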); conditions: mRNA level, 48 h; actives raise or lower the signal
Summary of the method: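 Readout is TIMP1 mRNA level measured by qRT-PCR and normalized to three housekeeping genes. Human HepaRG cells were treated for 48 h in duplicate at eight concentrations up to 100 uM (0.5% DMSO); gain or loss fitted against DMSO.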

[3] = read-out: Tumor necrosis factor receptor 1 (TNFRSF1A), TNFRSF1A (gene 7132); experiment: LTEA_HepaRG_TNFRSF1A: Life Technologies and Expression Analysis (LTEA) Assay for Tumor necrosis factor receptor 1 (TNFRSF1A) using HepaRG (AID 2283535; active = hit-call score of the fitted dose curve at least 0.9, where 1 is the maximum; inactive = score below 0.9); conditions: mRNA level, 48 h; actives raise or lower the signal
Summary of the method: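 Read-out is TNFRSF1A transcript level by TaqMan qRT-PCR, normalized to three housekeeping genes, scored as gain or loss of signal versus 0.5% DMSO. Human HepaRG cells received test chemicals for 48 h at up to 100 uM (half-log series).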

[4] = read-out: Cellular tumor antigen p53 (Homo sapiens) (UniProt P04637); experiment: LTEA_HepaRG_TP53: Life Technologies and Expression Analysis (LTEA) Assay for Tumor Protein P53 (TP53) using HepaRG (AID 2283537; active = hit-call score of the fitted dose curve at least 0.9, where 1 is the maximum; inactive = score below 0.9); conditions: mRNA level, 48 h; actives raise or lower the signal
Summary of the method: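 TP53 transcript measured by qRT-PCR, normalized to three housekeeping genes, after 48 h treatment of human HepaRG cultures with chemicals from 100 uM downward in half-log steps (0.5% DMSO vehicle, serum-free induction medium). Up- or down-regulation fitted against DMSO.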

[5] = read-out: UDP glucuronosyltransferase (UGT1A1), UGT1A1 (gene 54658); experiment: LTEA_HepaRG_UGT1A1: Life Technologies and Expression Analysis (LTEA) Assay for UDP glucuronosyltransferase (UGT1A1) using HepaRG (AID 2283538; active = hit-call score of the fitted dose curve at least 0.9, where 1 is the maximum; inactive = score below 0.9); conditions: mRNA level, 48 h; actives raise or lower the signal
Summary of the method: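 Cells are plated, cultured 48 h, switched to serum-free induction medium, then dosed 48 h at eight concentrations (max 100 uM, 0.5% DMSO). RNA is isolated and UGT1A1 expression measured by qRT-PCR; changes versus DMSO are fitted in both directions.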

[6] = read-out: UDP glucuronosyltransferase (UGT1A6), UGT1A6 (gene 54578); experiment: LTEA_HepaRG_UGT1A6: Life Technologies and Expression Analysis (LTEA) Assay for UDP glucuronosyltransferase (UGT1A6) using HepaRG (AID 2283539; active = hit-call score of the fitted dose curve at least 0.9, where 1 is the maximum; inactive = score below 0.9); conditions: mRNA level, 48 h; actives raise or lower the signal
Summary of the method: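 HepaRG, 48 h post-plating switch to serum-free induction medium; chemical 48 h, 100 uM top, half-log x8, duplicate, 0.5% DMSO. Phenobarbital 1mM induction control. UGT1A6 mRNA by TaqMan qRT-PCR; gain/loss fit vs DMSO.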

[7] = read-out: X-box binding protein 1 (XBP1), XBP1 (gene 7494); experiment: LTEA_HepaRG_XBP1: Life Technologies and Expression Analysis (LTEA) Assay for X-box binding protein 1 (XBP1) using HepaRG (AID 2283540; active = hit-call score of the fitted dose curve at least 0.9, where 1 is the maximum; inactive = score below 0.9); conditions: mRNA level, 48 h; actives raise or lower the signal
Summary of the method: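 Transcript levels of XBP1, measured by qRT-PCR and normalised to three housekeeping genes, were fitted bidirectionally relative to 0.5% DMSO controls. Human HepaRG cells received eight-point half-log dilutions from 100 uM for 48 h.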

[8] = LTEA_HepaRG_LDH_cytotoxicity: Cytotoxicity Assessment in the Life Technologies and Expression Analysis (LTEA) Assay (AID 2283563);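 for AC50: LDH activity released into spent culture medium as a marker of cell death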
Summary of the method: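 Cells were thawed and plated for 48 h. Medium was then replaced with serum-free induction medium. Chemicals (8 half-log points, maximum 100 uM, 0.5% DMSO) were added in duplicate for 48 h, after which spent medium was assayed for LDH.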

[9] = ATG_XTT_Cytotoxicity: Cytotoxicity Assessment in the Attagene TRANS-FACTORIAL HepG2 Assay (AID 2283584)
Summary of the method: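 Cells: human HepG2, transiently transfected with MRTU reporter constructs. Exposure 24 h. Readout: XTT, cell number. Baseline/neg ctrl DMSO; loss-of-signal scored.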

[10] = TOX21_p53_BLA_p2_viability: Viability Assessment in the Tox21 HCT-116 p53 Agonism Beta-lactamase Assay, Phase 2 (AID 2283591);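 note: compound exposure lasted 16 h at 37 °C; actives lower the ATP signal meaning cytotoxicity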
Summary of the method: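 Cytotoxicity readout: CellTiter-Glo ATP luminescence, 30 min at room temperature, after the beta-lactamase read. Cells were HCT116 exposed 16 h at 37C to compounds pin-transferred at 217-fold dilution from DMSO stocks.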

[11] = TOX21_p53_BLA_p3_viability: Viability Assessment in the Tox21 HCT-116 p53 Agonism Beta-lactamase Assay, Phase 3 (AID 2283593);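 note: cells exposed to compound for 16 h before reading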
Summary of the method: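 Cellular ATP was quantified by CellTiter-Glo luminescence, read after 30 min at room temperature. Beforehand, HCT116 cells (4000/well) received compound 5 h post-seeding, 217-fold diluted from DMSO, then incubated 16 h at 37C.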

[12] = target: Cellular tumor antigen p53 (Homo sapiens) (UniProt P04637); experiment: TOX21_p53_BLA_p3_ratio: Tox21 HCT-116 p53 Agonism Beta-lactamase Assay, Ratio, Phase 3 (AID 2283596)
Summary of the method: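 Cells were seeded at 4000/well, rested 5 h at 37C, then dosed with DMSO compound solutions (217-fold dilution) for 16 h. CCF4-AM substrate was loaded for 2 h at room temperature, and the 460/530 nm emission ratio was fitted for gain of signal versus DMSO.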

[13] = TOX21_p53_BLA_p5_viability: Viability Assessment in the Tox21 HCT-116 p53 Agonism Beta-lactamase Assay, Phase 5 (AID 2283600)
Summary of the method: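 Workflow: seed 4000 cells per well, wait 5 h, add compounds (DMSO, 217-fold dilution), incubate 16 h, load CCF4-AM 2 h, add CellTiter-Glo, read luminescence after 30 min.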

[14] = target: Cellular tumor antigen p53 (Homo sapiens) (UniProt P04637); experiment: TOX21_p53_BLA_p4_ratio: Tox21 HCT-116 p53 Agonism Beta-lactamase Assay, Ratio, Phase 4 (AID 2283601)
Summary of the method: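 Signal is the blue/green (460nm/530nm) ratio of cleaved versus uncleaved CCF4-AM substrate, read after 2 h substrate loading. Cells were HCT116 carrying the p53-responsive beta-lactamase reporter, dosed 16 h at 37C, 5% CO2; CellTiter-Glo measured in parallel.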

[15] = Tanguay_ZF_120hpf_MORT_legacy: (Legacy) Oregon State University Tanguay Lab 120 Hour Post-fertilization zebrafish Assay for Mortality (AID 2283633);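 for AC50: fitted as increase in binary mortality versus DMSO negative control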
Summary of the method: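 5D WT zebrafish, chorion removed 4 hpf; 1 embryo/well from 6 hpf; static exposure to 120 hpf, 28C, dark, sealed. Final DMSO 0.64%. Readout: binary mortality, brightfield, 24 + 120 hpf; DMSO as negative control.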

[16] = read-out: Thyroid Hormone Responsive (THRSP), THRSP (gene 7069); experiment: LTEA_HepaRG_THRSP: Life Technologies and Expression Analysis (LTEA) Assay for Thyroid Hormone Responsive (THRSP) using HepaRG (AID 2283536; active = hit-call score of the fitted dose curve at least 0.9, where 1 is the maximum; inactive = score below 0.9); conditions: mRNA level, 48 h; actives raise or lower the signal
Summary of the method: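 THRSP transcript quantified by Fluidigm qRT-PCR against three housekeeping genes after 48 h chemical exposure of HepaRG cells in serum-free induction medium; eight-point half-log series, top 100 uM, 0.5% DMSO vehicle, duplicate wells.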

[17] = TOX21_p53_BLA_p4_viability: Viability Assessment in the Tox21 HCT-116 p53 Agonism Beta-lactamase Assay, Phase 4 (AID 2283597);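 note: hits lower the luminescence signal meaning cytotoxicity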
Summary of the method: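 Readout: ATP luminescence (CellTiter-Glo), measured 30 min after reagent addition at RT. The reagent followed a 2 h CCF4-AM incubation, and the cells had been exposed to compound for 16 h at 37C.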

[18] = target: Cellular tumor antigen p53 (Homo sapiens) (UniProt P04637); experiment: TOX21_p53_BLA_p5_ratio: Tox21 HCT-116 p53 Agonism Beta-lactamase Assay, Ratio, Phase 5 (AID 2283599)
Summary of the method: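 Beta-lactamase reporter ratio (blue 460 nm over green 530 nm, 405 nm excitation) after 2 h CCF4-AM loading, in HCT-116 cells exposed 16 h at 37 C to compounds pinned at 217-fold dilution. Increases relative to DMSO baseline scored.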

[19] = target: Cellular tumor antigen p53 (Homo sapiens) (UniProt P04637); experiment: TOX21_p53_BLA_p2_ratio: Tox21 HCT-116 p53 Agonism Beta-lactamase Assay, Ratio, Phase 2 (AID 2283592)
Summary of the method: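 Plated HCT116 p53-bla cells (4000/well) received compound after 5 h, then 16 h at 37C/5% CO2. CCF4-AM added, 2 h RT. Ratio of 460 to 530 nm emission taken as the p53 reporter signal.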

Measured: AC50

Sequence of Cellular tumor antigen p53 (Homo sapiens) (P04637 whole entry, looked up): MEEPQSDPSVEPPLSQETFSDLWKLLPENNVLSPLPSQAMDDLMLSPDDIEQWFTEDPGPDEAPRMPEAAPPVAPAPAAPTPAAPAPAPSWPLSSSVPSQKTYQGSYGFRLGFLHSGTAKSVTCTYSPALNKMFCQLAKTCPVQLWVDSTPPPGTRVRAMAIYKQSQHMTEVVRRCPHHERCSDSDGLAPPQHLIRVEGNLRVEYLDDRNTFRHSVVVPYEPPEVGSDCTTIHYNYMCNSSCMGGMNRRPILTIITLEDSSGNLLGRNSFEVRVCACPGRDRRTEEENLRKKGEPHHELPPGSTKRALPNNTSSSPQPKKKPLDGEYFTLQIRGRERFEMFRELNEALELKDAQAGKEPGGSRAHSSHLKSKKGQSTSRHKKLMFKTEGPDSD

COC(=O)c1ccccc1N
not listed: [16] | [17] | [18] | [19]
inactive: all other assays above

Cc1ccc(N)c(N)c1
active: [5] 50 µM
not listed: [6] | [9] | [19]
inactive: all other assays above

CC(C)(C)OOC(=O)c1ccccc1
not listed: [16] | [19]
inactive: all other assays above

COC(=O)Nc1nc2ccccc2[nH]1
active: [5] 31.4 µM | [12] 12.9 µM and 8.81 µM | [18] 15 µM and 15.4 µM | [14] 9.43 µM and 7.88 µM
not listed: [10] | [13] | [15] | [16] | [19]
inactive: all other assays above

O=[N+]([O-])c1ccc(Oc2ccc(Cl)cc2Cl)cc1
active: [8] 73.8 µM
not listed: [5] | [6]
inactive: all other assays above

CNC(=O)Oc1cccc2c1OC(C)(C)C2
active: [5] 3.38 µM
not listed: [6] | [9] | [15] | [17]
inactive: all other assays above

CCCCCCCCOC(=O)c1ccc(C(=O)OCCCCCCCC)c(C(=O)OCCCCCCCC)c1
not listed: [15] | [16] | [19]
inactive: all other assays above

CS(=O)(=O)NC(=O)c1cc(Oc2ccc(C(F)(F)F)cc2Cl)ccc1[N+](=O)[O-]
active: [5] 3.32 µM
not listed: [16] | [17] | [18] | [19]
inactive: all other assays above

O=C(O)C1C2CCC(O2)C1C(=O)O (stereo not given)
active: [2] 35.1 µM | [5] 50 µM | [8] 75.1 µM
not listed: [11] | [13] | [16] | [19]
inactive: all other assays above

C[N+](C)(C)CC1CO1 (stereo not given)
not listed: [15] | [16] | [17]
inactive: all other assays above

CC(C)COC(=O)c1ccccc1C(=O)OCC(C)C
inactive: [1] | [2] | TIMP1, TIMP1 (gene 7076) | [3] | [16] | [5] | [7] | [8] | [9]

CCOc1cccc(C2(N3CCN(c4ccccc4)CC3)CCC(C)CC2)c1 (stereo not given)
inactive: [1] | [2] | TIMP1, TIMP1 (gene 7076) | [3] | [16] | [4] | [7] | [8] | [12] | [15]
active: [5] 43.5 µM

Cc1ccc(N=C=O)cc1N=C=O
active: [16] 19.3 µM | [8] 33.1 µM
not listed: [6] | [9] | [10] | [19]
inactive: all other assays above

Brc1ccc(Oc2ccccc2)cc1
not listed: [6] | [9] | [15] | [17] | [19]
inactive: all other assays above

[Cl-].[Cl-].[Hg+2]
active: [16] 21.8 µM | [10] 34.8 µM and 7.78 µM and 16.4 µM | [11] 68.5 µM and 26.1 µM | [17] 32.1 µM and 9.76 µM and 12 µM | [13] 85.2 µM and 19 µM and 18.5 µM | [15] 2.7 µM
inactive: [1] | [2] | TIMP1, TIMP1 (gene 7076) | [3] | [4] | [5] | [7] | [9] | [11]

CC(O)CCO (stereo not given)
not listed: [9] | [16]
inactive: all other assays above
